Test results as given in PubChem BioAssay (Tox21).
Records with an inconclusive call do not appear. Entries that show only a call come without a potency. Activity calls are given as the source filed them. Calls follow the shape of the full dose curve.

Target: 5-hydroxytryptamine receptor 2A (Homo sapiens) (UniProt P28223)
Assay: 5-hydroxytryptamine receptor 2A (HTR2A) small molecule agonists, cell-based qHTS assay (AID 1963587); also: nearly all actives have a fitted effect of over 30% in size
Conditions: HTR2A-CHO cells, calcium flux fluorescence, agonist mode; series mostly up to 76.8 µM
Description: National Center for Advancing Translational Sciences [NCATS]
Division of Preclinical Innovation [DPI]
U.S. Environmental Protection Agency [EPA]
National Institutes of Environmental Health Sciences [NIEHS]
National Toxicology Program [NTP]
U.S. Food and Drug Administration [FDA]
The HTR2A receptor is a subtype of the 5-HT2 receptor that belongs to the serotonin receptor family and is a G protein-coupled receptor (GPCR). The HTR2A-CHO cell line stably expressing human 5-hydroxytryptamine receptor 2A (HTR2A) can be used for screening agonists of interactions between 5-HT2 and its ligands. The HTR2A-CHO calcium flux assay is a homogeneous fluorescence-based assay for detecting the intracellular calcium level using FDSS kinetic plate reader system.
HTR2A-CHO cells were dispensed at 2000 cells/3uL/well in 1536-well black-clear bottom plates using a Multidrop Dispenser. After the assay plates were incubated at a 37 C/5% CO2 incubator for 18 h, 3 uL of Dye Loading Buffer was transferred to the assay plate by a Flying Reagent Dispenser. The assay plates were incubated at 37 C for 1h. For agonist mode, 23 nL of compounds dissolved in DMSO, positive controls or DMSO only was transferred to the assay plate by a pin tool. The fluorescence intensity in the plates was measured using FDSS 7000EX kinetic plate reader for 2 min at 1 sec intervals.
Potency is read from the fitted curve at half-maximal effect.

Chain of 5-hydroxytryptamine receptor 2A (Homo sapiens) (P28223 whole entry, looked up): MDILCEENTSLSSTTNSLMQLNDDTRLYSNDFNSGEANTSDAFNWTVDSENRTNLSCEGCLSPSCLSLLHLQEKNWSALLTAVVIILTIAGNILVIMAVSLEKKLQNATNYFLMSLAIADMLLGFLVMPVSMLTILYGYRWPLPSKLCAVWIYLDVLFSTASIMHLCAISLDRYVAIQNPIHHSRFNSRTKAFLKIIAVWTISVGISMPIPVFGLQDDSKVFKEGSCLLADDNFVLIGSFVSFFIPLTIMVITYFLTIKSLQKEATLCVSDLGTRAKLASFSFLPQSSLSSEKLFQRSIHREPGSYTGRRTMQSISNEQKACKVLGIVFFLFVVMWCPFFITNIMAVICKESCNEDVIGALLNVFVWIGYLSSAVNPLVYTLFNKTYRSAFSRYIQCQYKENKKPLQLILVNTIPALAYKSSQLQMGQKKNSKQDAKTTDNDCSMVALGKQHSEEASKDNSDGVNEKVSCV

SMILES	Potency
C=CC[C@]1(O)CC[C@H]2[C@@H]3CCC4=CC(=O)CCC4=C3C=C[C@@]21C	inactive
CSCC[C@H](NC(=O)[C@H](Cc1c[nH]c2ccccc12)NC(=O)CCNC(=O)OC(C)(C)C)C(=O)N[C@@H](CC(=O)O)C(=O)N[C@@H](Cc1ccccc1)C(N)=O	inactive
COP(=S)(OC)Oc1ccc([N+](=O)[O-])c(C)c1	inactive
Clc1cccc(SC2CCNCC2)n1	0.0849 µM (active)
CC(C)(COCC1CO1)COCC1CO1 (stereo not given)	inactive
ClC1=C(Cl)[C@]2(Cl)[C@H]3[C@H]([C@@H]4C=C[C@H]3C4)[C@@]1(Cl)C2(Cl)Cl	inactive
CC/C(=N\OC/C=C/Cl)C1=C(O)CC(C2CCOCC2)CC1=O (stereo not given)	inactive
CCOP(=O)(OCC)Oc1cc(C)nc(C(C)C)n1	inactive
CCCSP(=O)(OCC)SCCC	inactive
NCCc1cc(O)c(O)cc1O	23.9 µM (active)
CC(CC(C#N)(c1ccccc1)c1ccccc1)N(C)C (stereo not given)	inactive
CC(C)(C)OC(=O)c1ncn2c1[C@@H]1CCCN1C(=O)c1c(Br)cccc1-2	inactive
COC(=O)c1cc(Oc2ccc(Cl)cc2Cl)ccc1[N+](=O)[O-]	inactive
CC(C)(OO)c1ccccc1	inactive
CCCSP(=O)(OCC)Oc1ccc(Br)cc1Cl (stereo not given)	inactive
CCOP(=S)(OCC)Oc1ncn(-c2ccccc2)n1	inactive
CCc1ccccc1N	inactive
BrCC1CO1 (stereo not given)	inactive
CCCN(CC1CC1)c1c([N+](=O)[O-])cc(C(F)(F)F)cc1[N+](=O)[O-]	inactive
NC1CCC(CC2CCC(N)CC2)CC1 (stereo not given)	19.2 µM (active)

SMILES	Potency
CC(Cl)C(C)Cl (stereo not given)	inactive
[O]=[Cd]	inactive
O=c1ssc(Cl)c1Cl	inactive
O=C(NC(=O)c1c(F)cccc1F)Nc1ccc(Oc2ccc(C(F)(F)F)cc2Cl)cc1F	inactive
CC[N+]1(C)CCCC(OC(=O)C(O)(c2ccccc2)c2ccccc2)C1 (stereo not given)	inactive
CCCC[P+](CC)(CCCC)CCCC (tested in a mixture with another compound)	inactive
CCOP(=O)(OCC)O/C(=C/Cl)c1ccc(Cl)cc1Cl	inactive
Oc1cccc(Cl)c1Cl	inactive
COC(=O)C1=CCCN(C)C1	inactive
Nc1ccc([N+](=O)[O-])cc1Cl	inactive
CCCCOCN(C(=O)CCl)c1c(CC)cccc1CC	inactive
CCOP(=S)(OCC)OC(Cl)C(Cl)(Cl)Cl (stereo not given)	inactive
N#CC(CCc1ccc(Cl)cc1)(Cn1cncn1)c1ccccc1 (stereo not given)	inactive
ClC(Cl)Br	inactive
CCCN	inactive
NNCc1ccccc1	inactive
O=[N+]([O-])O.O=[N+]([O-])O.[Cd]	38.9 µM (active)
CCC1(C2=NCCN2)Cc2ccccc2O1 (stereo not given)	inactive
O=C(NC(O)C(Cl)(Cl)Cl)NC(O)C(Cl)(Cl)Cl (stereo not given)	inactive
CC1CN1P(=O)(N1CC1C)N1CC1C (stereo not given)	inactive
